Reference: the supplement of paper PMC6992640
Where a name gives a salt, the structure may show the parent alone.

Key:
Assay in all cases: cell viability of combination (% of vehicle); higher = less cytotoxic
Details in all cases: 1 µM; 72 h; partner dose: 10 nM
HCI01 = system: HCI01 (cells of a triple-negative basal-like breast cancer xenograft)
Experimental: (§1)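 PDX cells were treated for 72 h with each drug at 1 µM plus afatinib (10 nM; 1 µM for WHIM30). Luciferase viability is expressed as percent of vehicle.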

UCD52 = system: UCD52 (cells of a triple-negative basal-like breast cancer xenograft)
Experimental: as §1

WHIM2 = system: WHIM2 (cells of a triple-negative basal-like breast cancer xenograft)
Experimental: as §1

| SMILES | cell viability of combination (HCI01) | cell viability of combination (UCD52) | cell viability of combination (WHIM2) |
| --- | --- | --- | --- |
| C#Cc1cccc(Nc2ncnc3cc(OCCOC)c(OCCOC)cc23)c1 [Erlotinib] + CN(C)C/C=C/C(=O)Nc1cc2c(Nc3ccc(F)c(Cl)c3)ncnc2cc1O[C@H]1CCOC1 [Afatinib] | 41.1 | 55 | 42 |
| CN1CCN(c2ccc(C(=O)/N=c3\[nH][nH]c4ccc(Cc5cc(F)cc(F)c5)cc34)c(NC3CCOCC3)c2)CC1 [Entrectinib] + CN(C)C/C=C/C(=O)Nc1cc2c(Nc3ccc(F)c(Cl)c3)ncnc2cc1O[C@H]1CCOC1 [Afatinib] | 57.5 | 54.3 | 38.5 |
| Cc1c(C(=O)NN2CCCCC2)nn(-c2ccc(Cl)cc2Cl)c1-c1ccc(Cl)cc1 [Rimonabant] + CN(C)C/C=C/C(=O)Nc1cc2c(Nc3ccc(F)c(Cl)c3)ncnc2cc1O[C@H]1CCOC1 [Afatinib] | 56.7 | 75 | 48.4 |
| COc1nc2ccc(Br)cc2cc1[C@@H](c1ccccc1)[C@@](O)(CCN(C)C)c1cccc2ccccc12 [Bedaquiline fumarate] + CN(C)C/C=C/C(=O)Nc1cc2c(Nc3ccc(F)c(Cl)c3)ncnc2cc1O[C@H]1CCOC1 [Afatinib] | 52.9 | 91.2 | 49 |
| CC1=C(C(=O)OC(C)C)C(c2cccc([N+](=O)[O-])c2)C(C(=O)OC2CN(C(c3ccccc3)c3ccccc3)C2)=C(N)N1 (centres undefined) [Azelnidipine] + CN(C)C/C=C/C(=O)Nc1cc2c(Nc3ccc(F)c(Cl)c3)ncnc2cc1O[C@H]1CCOC1 [Afatinib] | 56.7 | 52.3 | 43 |
| COc1ccc(CN2CCN(C(c3ccc(F)cc3)c3ccc(F)cc3)CC2)c(OC)c1OC.Cl.Cl [Lomerizine HCl] + CN(C)C/C=C/C(=O)Nc1cc2c(Nc3ccc(F)c(Cl)c3)ncnc2cc1O[C@H]1CCOC1 [Afatinib] | 57.7 | 68.9 | 50.9 |
| CCOC(=O)c1c(CSc2ccccc2)n(C)c2cc(Br)c(O)c(CN(C)C)c12.Cl [Arbidol HCl] + CN(C)C/C=C/C(=O)Nc1cc2c(Nc3ccc(F)c(Cl)c3)ncnc2cc1O[C@H]1CCOC1 [Afatinib] | 55.3 | 53 | 45.2 |
| CC(O)C(=O)O.CCOc1ccc2nc3cc(N)ccc3c(N)c2c1.O [Ethacridine lactate monohydrate] + CN(C)C/C=C/C(=O)Nc1cc2c(Nc3ccc(F)c(Cl)c3)ncnc2cc1O[C@H]1CCOC1 [Afatinib] | 52.5 | 70.5 | 31.1 |
| CCCCCCCCc1ccc(CCC(N)(CO)CO)cc1.Cl [Fingolimod (FTY720)] + CN(C)C/C=C/C(=O)Nc1cc2c(Nc3ccc(F)c(Cl)c3)ncnc2cc1O[C@H]1CCOC1 [Afatinib] | 53.7 | 69.9 | 44.5 |
| Clc1ccc(C(Cn2ccnc2)OCc2ccc(Sc3ccccc3)cc2)c(Cl)c1.O=[N+]([O-])O (centres undefined) [Fenticonazole Nitrate] + CN(C)C/C=C/C(=O)Nc1cc2c(Nc3ccc(F)c(Cl)c3)ncnc2cc1O[C@H]1CCOC1 [Afatinib] | 49.2 | 59.9 | 49.9 |
| CSc1ccc2c(c1)N(CCC1CCCCN1C)c1ccccc1S2.Cl (centres undefined) [Thioridazine HCl] + CN(C)C/C=C/C(=O)Nc1cc2c(Nc3ccc(F)c(Cl)c3)ncnc2cc1O[C@H]1CCOC1 [Afatinib] | 61.8 | 58.1 | 47.4 |
| CC1(C)CCC(c2ccc(Cl)cc2)=C(CN2CCN(c3ccc(C(=O)NS(=O)(=O)c4ccc(NC(CCN5CCOCC5)CSc5ccccc5)c(S(=O)(=O)C(F)(F)F)c4)cc3)CC2)C1 (centres undefined) [ABT-263 (Navitoclax)] + CN(C)C/C=C/C(=O)Nc1cc2c(Nc3ccc(F)c(Cl)c3)ncnc2cc1O[C@H]1CCOC1 [Afatinib] | 33 | 38 | 29.5 |
| CN(C)CC=CC(=O)Nc1cc2c(Nc3ccc(F)c(Cl)c3)ncnc2cc1OC1CCOC1.O=C(O)C=CC(=O)O.O=C(O)C=CC(=O)O (centres undefined) [Afatinib dimaleate] + CN(C)C/C=C/C(=O)Nc1cc2c(Nc3ccc(F)c(Cl)c3)ncnc2cc1O[C@H]1CCOC1 [Afatinib] | 50.8 | 24.5 | 35.4 |
| CC(CCC(=O)O)C1CCC2C3CCC4CC(O)CCC4(C)C3CCC12C (centres undefined) [Lithocholic Acid] + CN(C)C/C=C/C(=O)Nc1cc2c(Nc3ccc(F)c(Cl)c3)ncnc2cc1O[C@H]1CCOC1 [Afatinib] | 45.1 |  | 40.5 |
| CN1CCN(CCOc2cc(OC3CCOCC3)c3c(Nc4c(Cl)ccc5c4OCO5)ncnc3c2)CC1 [Saracatinib (AZD0530)] + CN(C)C/C=C/C(=O)Nc1cc2c(Nc3ccc(F)c(Cl)c3)ncnc2cc1O[C@H]1CCOC1 [Afatinib] | 41.1 |  | 24.5 |
| CCCCCCCCCCCCCCCCOP(=O)([O-])OCC[N+](C)(C)C [Miltefosine] + CN(C)C/C=C/C(=O)Nc1cc2c(Nc3ccc(F)c(Cl)c3)ncnc2cc1O[C@H]1CCOC1 [Afatinib] | 56.7 |  | 49.3 |
| CNC(=O)c1cc(Oc2ccc(NC(=O)Nc3ccc(Cl)c(C(F)(F)F)c3)c(F)c2)ccn1.Cl [Regorafenib hydrochloride] + CN(C)C/C=C/C(=O)Nc1cc2c(Nc3ccc(F)c(Cl)c3)ncnc2cc1O[C@H]1CCOC1 [Afatinib] | 52 |  | 43.3 |

| SMILES | cell viability of combination (HCI01) | cell viability of combination (UCD52) | cell viability of combination (WHIM2) |
| --- | --- | --- | --- |
| CC1=CC(=O)c2ccccc2C1=O [Menadione] + CN(C)C/C=C/C(=O)Nc1cc2c(Nc3ccc(F)c(Cl)c3)ncnc2cc1O[C@H]1CCOC1 [Afatinib] | 55.8 |  | 50.2 |
| CC(C)C(=O)OCC(=O)[C@@]12O[C@H](C3CCCCC3)O[C@@H]1C[C@H]1[C@@H]3CCC4=CC(=O)C=C[C@]4(C)[C@H]3[C@@H](O)C[C@@]12C [Ciclesonide] + CN(C)C/C=C/C(=O)Nc1cc2c(Nc3ccc(F)c(Cl)c3)ncnc2cc1O[C@H]1CCOC1 [Afatinib] | 67.5 |  | 41.3 |
| COc1cccc2c1C(=O)c1c(O)c3c(c(O)c1C2=O)CC(O)(C(=O)CO)CC3OC1CC(N)C(O)C(C)O1.Cl (centres undefined) [Doxorubicin (Adriamycin) HCl] + CN(C)C/C=C/C(=O)Nc1cc2c(Nc3ccc(F)c(Cl)c3)ncnc2cc1O[C@H]1CCOC1 [Afatinib] | 49.5 |  | 13.6 |
| CC(C)C[C@H](NC(=O)[C@H](Cc1ccccc1)NC(=O)c1cnccn1)B(O)O [Bortezomib] + CN(C)C/C=C/C(=O)Nc1cc2c(Nc3ccc(F)c(Cl)c3)ncnc2cc1O[C@H]1CCOC1 [Afatinib] | 22.5 |  | 14.4 |
| CN1CCN(CCCN2c3ccccc3Sc3ccc(C(F)(F)F)cc32)CC1.Cl.Cl [Trifluoperazine 2HCl] + CN(C)C/C=C/C(=O)Nc1cc2c(Nc3ccc(F)c(Cl)c3)ncnc2cc1O[C@H]1CCOC1 [Afatinib] | 56.1 |  | 44 |
| CCC(=C(c1ccccc1)c1ccc(OCCN(C)C)cc1)c1ccccc1.O=C(O)CC(O)(CC(=O)O)C(=O)O [Tamoxifen Citrate] + CN(C)C/C=C/C(=O)Nc1cc2c(Nc3ccc(F)c(Cl)c3)ncnc2cc1O[C@H]1CCOC1 [Afatinib] | 65 |  | 51 |
| CCN(CC)CCCC(C)Nc1ccnc2cc(Cl)ccc12.O=P(O)(O)O.O=P(O)(O)O (centres undefined) [Chloroquine diphosphate] + CN(C)C/C=C/C(=O)Nc1cc2c(Nc3ccc(F)c(Cl)c3)ncnc2cc1O[C@H]1CCOC1 [Afatinib] | 44.6 |  | 34.5 |
| Nc1ncn(C2OC(CO)C(O)C2O)c(=O)n1 (centres undefined) [5-Azacytidine] + CN(C)C/C=C/C(=O)Nc1cc2c(Nc3ccc(F)c(Cl)c3)ncnc2cc1O[C@H]1CCOC1 [Afatinib] | 53.5 |  | 48.9 |
| COC1=C(OC)C(=O)C(CCCCCCCCCCO)=C(C)C1=O [Idebenone] + CN(C)C/C=C/C(=O)Nc1cc2c(Nc3ccc(F)c(Cl)c3)ncnc2cc1O[C@H]1CCOC1 [Afatinib] | 58.8 |  | 50.1 |
| CC[C@@H]1/C=C(\C)C[C@H](C)C[C@H](OC)[C@H]2O[C@@](O)(C(=O)C(=O)N3CCCC[C@H]3C(=O)O[C@H](/C(C)=C/[C@@H]3CC[C@H](Cl)[C@H](OC)C3)[C@H](C)[C@@H](O)CC1=O)[C@H](C)C[C@@H]2OC [Pimecrolimus] + CN(C)C/C=C/C(=O)Nc1cc2c(Nc3ccc(F)c(Cl)c3)ncnc2cc1O[C@H]1CCOC1 [Afatinib] | 51.2 |  | 42.6 |
| CNCCC(Oc1cccc2ccccc12)c1cccs1.Cl (centres undefined) [Duloxetine HCl] + CN(C)C/C=C/C(=O)Nc1cc2c(Nc3ccc(F)c(Cl)c3)ncnc2cc1O[C@H]1CCOC1 [Afatinib] | 45.3 |  | 41.1 |
| COC(=O)C1=C(C)NC(C)=C(C(=O)OCCN(C)Cc2ccccc2)C1c1cccc([N+](=O)[O-])c1.Cl (centres undefined) [Nicardipine HCl] + CN(C)C/C=C/C(=O)Nc1cc2c(Nc3ccc(F)c(Cl)c3)ncnc2cc1O[C@H]1CCOC1 [Afatinib] | 58.7 |  | 48 |
| Cc1nc(NC(=O)N2CCCC2C(N)=O)sc1-c1ccnc(C(C)(C)C(F)(F)F)c1 (centres undefined) + CN(C)C/C=C/C(=O)Nc1cc2c(Nc3ccc(F)c(Cl)c3)ncnc2cc1O[C@H]1CCOC1 [Afatinib] | 46.9 |  | 37.9 |
| C=CC(=O)Nc1cc(Nc2nccc(-c3cn(C)c4ccccc34)n2)c(OC)cc1N(C)CCN(C)C + CN(C)C/C=C/C(=O)Nc1cc2c(Nc3ccc(F)c(Cl)c3)ncnc2cc1O[C@H]1CCOC1 [Afatinib] | 40 |  | 34.9 |
| Cl.Fc1ccc(C2CCNCC2COc2ccc3c(c2)OCO3)cc1 (centres undefined) [Paroxetine HCl] + CN(C)C/C=C/C(=O)Nc1cc2c(Nc3ccc(F)c(Cl)c3)ncnc2cc1O[C@H]1CCOC1 [Afatinib] | 52.3 |  | 49.6 |
| CO[C@H]1C[C@@H]2CC[C@@H](C)[C@@](O)(O2)C(=O)C(=O)N2CCCC[C@H]2C(=O)O[C@H]([C@H](C)C[C@@H]2CC[C@@H](OC(=O)C(C)(CO)CO)[C@H](OC)C2)CC(=O)[C@H](C)/C=C(\C)[C@@H](O)[C@@H](OC)C(=O)[C@H](C)C[C@H](C)/C=C/C=C/C=C/1C [Temsirolimus] + CN(C)C/C=C/C(=O)Nc1cc2c(Nc3ccc(F)c(Cl)c3)ncnc2cc1O[C@H]1CCOC1 [Afatinib] | 45.9 |  | 44 |
